Bioassay records (PubChem BioAssay)
ULK1 inh: human ULK1 kinase inhibition, primary screen | O75385 | hit rate 1.9% among 30,000 | AID 1259251 | AlphaScreen Atg13 phosphorylation by ULK1, luminescence | inhibition, % at 5.96 µM; in the data active = inhibition above about 43%;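 also: 0% = median of compound wells and 100% = no enzyme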
ASK1 inh: human ASK1 kinase inhibition, primary screen | AlphaScreen MKK6 phosphorylation by ASK1, luminescence | inhibition, % at 7.44 µM | Q99683 | AID 1159602 | hit rate 0.99% among 22,000; in the data active = inhibition above about 35%;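 also: 0% = median of compound wells and 100% = no enzyme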
TruHits interf: interferes with AlphaScreen TruHits signal in ASK1 counter-screen; AlphaScreen TruHits beads, signal interference counterscreen; IC50, µM; hit rate 20% among 220; shares compounds with ASK1 inh;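 active = IC50 of 10 µM or lower in the counterscreen; inactive = IC50 above 10 µM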;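 also: loss of AlphaScreen light from TruHits beads alone with no ASK1 enzyme present; potency of signal reduction so a low IC50 flags an assay artifact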
* marks the source's active call; other numbers are inactive results; i = inactive; . = no result shown. Hits are enriched below; roughly 2.5% of the tested compounds scored in any of these assays.

SMILES	ULK1 inh	ASK1 inh	others
FC(F)(F)c1ccc(Cn2cnc3c(NCc4ccccc4)nc(Nc4ccccc4)nc32)cc1	-4	46*	TruHits interf=>20
Cc1nc(C)n(-c2ccc(Nc3nccc(-c4cc(F)cc(-c5cnn(C)c5)c4)n3)cc2)n1	-6	31
COc1cc(NC(=O)c2cccc(-n3cc(NC(=O)Nc4c(C)cccc4Cl)cn3)c2)cc(OC)c1OC	-2	40*	TruHits interf=>19
Cc1cncc(NC(=O)c2cccc(-n3cc(Nc4nnnn4-c4ccccc4Cl)cn3)c2)c1	-16	1
O=C1CCCN1CCn1cnc2c(NCCO)nc(-c3csc4ccccc34)nc21	-1	3
CN(C)c1cccc(Nc2nccc(Nc3ccc4c(c3)OCO4)n2)c1	-2	36*	TruHits interf=i
c1ccc(CNc2nc(Nc3ccc(N4CCOCC4)cc3)nc3c2ncn3C2CCCCC2)cc1	9	5
Cc1ncn(-c2ccc(Nc3ncc4cccc(-c5ccn[nH]5)c4n3)cc2)n1	24	16
CC(=O)Nc1ccccc1	58*	.
CC(C)n1cnc2c(Nc3ccccc3)nc(Nc3ccc(N4CCOCC4)cc3)nc21	31	47*	TruHits interf=>20
COc1ccc(CCNc2nc(Nc3cccc(N(C)C)c3)nc3c2ncn3C(C)C)cc1	9	37*	TruHits interf=>20
COc1ccc2cc(Br)ccc2c1	-5	.
COc1cc2nc(Nc3ccc(N4CCOCC4)cc3)nc(NC3CC3)c2cc1OC	17	43*	TruHits interf=i
COc1ccc2c(c1)CC(C(=O)Nc1ccc(-c3cn[nH]c3)cc1OCCOCc1ccccc1)CO2 (stereo not drawn)	17	43*	TruHits interf=>19
COc1cc(OC)nc(C2CCN(C(=O)C(C)(C)C)CC2)n1	-3	.
CC(C)n1cnc2c(NC3CCN(Cc4ccccc4)CC3)nc(Nc3ccncn3)nc21	15	12
c1cncc(CNc2nc(NCc3ccc4c(c3)OCO4)nc3c2ncn3-c2ccsc2)c1	10	-19
COc1cc(Nc2ccnc(Nc3cccc(N(C)C)c3)n2)cc(OC)c1OC	19	39*	TruHits interf=6.9*
NC(CO)C(=O)O (stereo not drawn)	2	.
COc1ccc(CCNc2ccnc(Nc3ccc(N4CCOCC4)cc3)n2)cc1	8	43*	TruHits interf=i
CN(C)c1cc(F)cc(-c2ccnc(Nc3ccc(-n4cnc(N5CCC(O)CC5)n4)cc3)n2)c1	-33	39*	TruHits interf=>19
COc1ccc(CCNc2nc(Nc3ccc(N4CCOCC4)cc3)nc3c2ncn3-c2ccsc2)cc1	15	37*	TruHits interf=7.4*
COc1cc2nc(Nc3ccc(N4CCOCC4)cc3)nc(Nc3ccc4c(c3)OCO4)c2cc1OC	-1	54*	TruHits interf=4.8*
O=C(NCCc1ccc(O)cc1)c1cccc(Nc2cnccn2)c1	-7	12
CC(=O)OC[C@H]1O[C@@H](OC(C)=O)[C@H](OC(C)=O)[C@@H]1OC(C)=O	-3	.
SMILES	ULK1 inh	ASK1 inh	others
FC(F)(F)c1ccc(Cn2cnc3c(Nc4ccc(N5CCOCC5)cc4)nc(Nc4ccccc4)nc32)cc1	-16	23
CC(=O)c1cccc(-c2ccc(C(=O)NCCc3ccc(O)cc3)s2)c1	-17	-10
COc1ccc(CCNc2nc(Nc3ccc(C(F)(F)F)cc3)nc3c2ncn3Cc2ccc(C(F)(F)F)cc2)cc1	-17	4
Cc1cc(NCc2ccccc2)nc(Nc2cccc(N(C)C)c2)n1	9	23
Cc1noc(C)c1-c1cccc(C(=O)NC2CC2)c1	2	3
Cc1ncn(-c2ccc(Nc3ncc(Cl)c(Nc4ccccc4-c4ncn(C)n4)n3)cc2)n1	2	10
O=C(CCNC(=O)Oc1ccccc1)NC1CCCCCC1	0	.
Nn1cnnc1N/N=C/c1cccc2ccccc12	60*	.
FC(F)(F)c1ccc(Nc2nccc(Nc3ccc4c(c3)OCO4)n2)cc1	-22	13
Cn1nnc(-c2ccc(Nc3nccc(-c4ccc(N5CCC(O)CC5)c(C#N)c4)n3)cc2)n1	28	0
O=C1CCCN1CCn1cnc2c(NC3CC3)nc(-c3csc4ccccc34)nc21	-10	-22
Cc1cc(NCc2cccc(C(F)(F)F)c2)nc(Nc2ccc(C(F)(F)F)cc2)n1	-23	-9
c1ccc(Oc2ccc(Nc3cc(-c4csc5ccccc45)ncn3)cc2)cc1	-4	-2
O=c1[nH]c(C2CC2)nc2cc(-c3cnn(-c4cccc(N5CCOCC5)c4)c3)ccc12	4	-5
CN(C)c1cccc(Nc2nccc(NC3CC3)n2)c1	0	-1
NC(=O)c1ccc(-c2nc(NCc3cccc(C(F)(F)F)c3)c3ncn(Cc4ccc(C(F)(F)F)cc4)c3n2)cc1	-6	41*	TruHits interf=>17
CC(=O)Nc1ccc(Nc2cc(Nc3ccccn3)ncn2)cc1	-5	11
O=C(Nc1cccc(Cl)c1N1CCN(C2CCC2)CC1)c1ccc(Br)o1	-10	-23
O=C(Cc1cn(-c2ccc(NCc3cccnc3)nn2)c2ccccc12)NCCCN1CCCC1=O	5	-9
O=C(NC1CC1)c1ccc(-c2nc(NCc3cccc(C(F)(F)F)c3)c3ncn(-c4ccccc4)c3n2)cc1	-6	45*	TruHits interf=>20
CC(C)n1c(-c2cccc(N)c2)nc2c(NCCc3ccc(O)cc3)ncnc21	-34	-11
Nc1cc(C2=C3C=CN=C3C(=O)NCC2)c(O)[nH]1	71*	38*	TruHits interf=>19
c1cc(-c2ccc3nonc3c2)nc(Nc2ccc(N3CCOCC3)cc2)n1	0	14
Cn1cc(-c2ccc3cnc(Nc4ccc(-c5ccc(N6CCOCC6)nc5)cc4)nc3c2Cl)cn1	43*	38*	TruHits interf=>19
OC(CNCC(O)C1CCc2cc(F)ccc2O1)C1CCc2cc(F)ccc2O1 (stereo not drawn)	-25	.
SMILES	ULK1 inh	ASK1 inh	others
COc1ccc(-c2nc3ncnc(Nc4cc(OC)c(OC)c(OC)c4)c3[nH]2)cn1	6	45*	TruHits interf=>18
O=C(NCc1cccnc1)c1ccc2nc(-c3ccccc3)sc2c1	-22	1
COc1ccc2c(c1)CC(c1nc3c(OC)cc(-c4cn[nH]c4)cc3c(=O)[nH]1)CO2 (stereo not drawn)	-5	-14
Cn1c(Nc2nc(C(=O)NCc3cccnc3)cs2)nc2ccccc21	-3	-5
NC(=O)c1ccc(-c2cncc(C(=O)Nc3ccccc3)c2)cc1	-20	-12
COc1ccc(-c2nc3ncnc(Nc4ccc(NC(C)=O)cc4)c3[nH]2)cn1	-7	9
CCCNc1nc(Nc2ccc(N3CCOCC3)cc2)nc2c1ncn2C1CCCCC1	17	51*	TruHits interf=>20
Cn1ccc2cc(-c3cc(Nc4ccc(N5CCOCC5)cc4)nc(N)n3)ccc21	26	46*	TruHits interf=>20
FC(F)(F)c1ccc(Nc2cc(NCc3cccnc3)ncn2)cc1	16	-8
Cc1cc(NCCOc2ccccc2)nc(Nc2cccc(N(C)C)c2)n1	9	57*	TruHits interf=6*
CC(=O)Nc1ccc(Nc2nc(Nc3cccc(N(C)C)c3)nc3c2ncn3Cc2ccc(C(F)(F)F)cc2)cc1	37	-11
CCN(CC)c1nc(Nc2ccc(N3CCOCC3)cc2)nc(N2CCC(N3CCOCC3)CC2)n1	-7	14
FC(F)(F)c1ccc(Cn2cnc3c(Nc4ccc(N5CCOCC5)cc4)nc(NC4CCN(Cc5ccccc5)CC4)nc32)cc1	-5	37*	TruHits interf=i
COc1ccc(CCNc2nc(Nc3ccc(N4CCOCC4)cc3)nc3c2ncn3-c2ccccc2)cc1	12	37*	TruHits interf=i
Nc1nccc(-c2cnc3nc(C4COc5ccc(C(=O)NCCN6CCOCC6)cc5C4)[nH]c3c2)n1 (stereo not drawn)	1	-9
Nc1nccc(-c2ccc3nc(CCOc4ccc(CC(=O)NC5CC5)cc4)[nH]c3c2)n1	11	6
